# Experimental data published in PubChem BioAssay (EPA / NIEHS).
# Active and inactive are the calls of the source. The calls were made as follows: active = hit-call score of the fitted dose curve at least 0.9, where 1 is the maximum; inactive = score below 0.9.
# Experiment: APR_HepG2_P-H2AX_72hr: Apredica 72-hour HepG2 Assay for H2AX Phosphorylation (AID 2282916)
# Conditions: imaging, actives raise or lower the signal
# Protocol: APR_HepG2_72hr is a cell-based, multiplexed-readout assay that uses HepG2, a human liver cell line, with measurements taken at 72 hours after chemical dosing in a 384-well plate.APR_HepG2_P-H2AX_72hr is one of 10 assay component(s) measured or calculated from the APR_HepG2_72hr assay. It is designed to make measurements of dna content, a form of viability reporter, as detected with fluorescence intensity signals by HCS Fluorescent Imaging technology.Data from the assay component APR_HepG2_P-H2AX_72hr was analyzed into 1 assay endpoint. This assay endpoint, APR_HepG2_P-H2AX_72hr, was analyzed with bidirectional fitting relative to DMSO as the negative control and baseline of activity. Using a type of viability reporter, measures of protein for gain or loss-of-signal activity can be used to understand the signaling at the pathway-level as they relate to the gene . Furthermore, this assay endpoint can be referred to as a primary readout, because this assay has produced multiple assay endpoints where this one serves a signaling function. To generalize the intended target to other relatable targets, this assay endpoint is annotated to the dna binding intended target family, where the subfamily is cellular response to DNA damage stimulus.
# Cells were treated with dimethyl sulfoxide (DMSO) as a solvent control at a final concentration of 0.5% v/v or with compounds in DMSO with a resulting final DMSO concentration of 0.5% v/v. Compound treatment was done at concentrations of 0.39, 0.78, 1.56, 3.12, 6.24, 12.5, 25, 50, 100, and 200 uM in duplicate on each plate. Cells were treated with compounds for 1, 24, or 72 hr. Carbonyl […] m-chloro-phenylhydrazone (CCCP) and taxol were used as positive controls for mitochondrial function and cytoskeletal stability, respectively; DMSO served as the negative control for this experiment. Cells were fixed by the direct addition of 50 uL formaldehyde in Hank's Balanced Salt Solution (HBSS) to a final concentration of 3.7%. After incubation in the fixation medium for 30 min at room temperature (293-298 K), cells were rinsed twice with HBSS and treated with cell permeabilization buffer (16 uL of 0.5% Triton X-100) for 10 min at room temperature (293-298 K) before labeling. For mitochondrial membrane potential and mitochondrial measurements, pre-fixed cells were incubated with 50 uL of MitoTracker Red CMXRos (Invitrogen) at a concentration of 250 nM for 30 min before fixation. In the remaining cases, post-fixed cells were labeled by incubation with a multiplexed mixture of primary antibodies in HBSS for 60 min at room temperature (293-298 K) to detect immunoreactivity of c-Jun (1:500), phospho-histone H3 (1:100), phospho-histone H2A.x (1:200), p53 (1:400), alpha-tubulin (1:200) and Hoechst 33342 (2 ug/mL). Cells were labeled for multiplexed imaging on two separate plates: a) Hoechst 33342, MitoTracker Red, phospho-histone H3, and alpha-tubulin, and b) Hoechst 33342, phospho-histone H2A.x, and c-Jun. A final rinse with HBSS (50 uL) was performed before analysis. The primary and secondary antibodies for the proteins were phospho-histone H3 (rabbit anti-phospho-histone H3 and FITC-donkey anti-rabbit IgG), phospho-histone H2A.x (mouse anti-phospho-histone H2A.x and FITC-donkey anti-mouse IgG), c-Jun (rabbit anti-phospho-c-Jun and Cy3-donkey anti-rabbit IgG), p53 (sheep anti-p53 and Cy5-donkey anti-sheep IgG), alpha-tubulin (mouse anti-alpha-tubulin and Cy5-donkey anti-mouse IgG). These antibodies are available as the CellCiphr HepG2 assay kit (Millipore).Digital images of each well were captured using a Cellomics ArrayScan VTI (Thermo Scientific Cellomics) (0.8 NA objective, 0.63x optical coupler, and XF-93 filter set) at 20x magnification. The images were acquired using the autofocus feature of the ArrayScan instrument, which entails the following steps. First, the camera focuses on channel 1 (Hoechst 33342), where nuclei are identified. Second, a Z offset of 1 um is used for capturing mitochondria (MitoTracker Red). […]
Compound,outcome,AC50
CC(=O)c1ccccc1,inactive,–
COCc1nnc(-c2ccc[n+]([O-])c2)n1-c1c(Cl)c(Cl)cc2[nH]c(=O)c(=O)[nH]c12,inactive,–
CCCOc1ccc(S(=O)(=O)N2CCN(CC)CC2)cc1-c1nc2c(CC)n(Cc3ccccn3)nc2c(=O)[nH]1,–,99.7 µM (active)
CCCCOC(=O)c1ccccc1,inactive,–
Nc1ccn([C@@H]2O[C@H](CO)[C@@H](O)[C@@H]2O)c(=O)n1,–,0.202 µM (active)
OCc1ccccc1,inactive,–
CCCCC(CC)C(=O)OCCOCCOCCOC(=O)C(CC)CCCC (stereo not given),inactive,–
CCCCCCCCN(C)C,inactive,–
OC(Cn1cncn1)(Cn1cncn1)c1ccc(F)cc1F,inactive,–
CCCCCCCCCC,inactive,–
CCCCCCCCCCCCCCO,–,98.6 µM (active)
CCN(CC)C(=S)SSC(=S)N(CC)CC,–,27.1 µM (active)
Cc1nc(-c2ccccn2)ncc1C(=O)Nn1cc(C)c2cc(F)ccc21,inactive,–
O=C(NO)C1(NS(=O)(=O)c2ccc(Oc3ccc(F)cc3)cc2)CCOCC1,–,100 µM (active)
O=C(O)[C@H](O)[C@@H](O)C(=O)O,inactive,–
CCCc1ccccc1,inactive,–
CCCCCCOC(=O)CC(CC(=O)OCCCCCC)(OC(=O)CCC)C(=O)OCCCCCC,inactive,–
C=CCc1cc(S(=O)(=O)c2ccc(O)c(CC=C)c2)ccc1O,–,53.2 µM (active)
OCCOCCOCCO,inactive,–
CCn1nc(C)c2c1C(=O)NCC(c1ccc(O)cc1)=N2,inactive,–

Compound,outcome,AC50
NC(N)=O,inactive,–
O=c1[nH]cnc2c1ncn2[C@H]1CC[C@@H](CO)O1,inactive,–
c1ccc2ncccc2c1,inactive,–
OC(CCl)CCl,inactive,–
c1ccc(C(O[C@@H]2CCCN(CCc3ccc4c(c3)OCO4)C2)c2ccccc2)cc1,–,96 µM (active)
C[C@@H](Oc1ccc(CNC(=O)c2cccnc2Oc2ccc3c(c2)OCO3)c(F)c1)C(=O)O,inactive,–
COS(C)(=O)=O,inactive,–
OCC(CO)(CO)CO,inactive,–
C=CN1CCCC1=O,inactive,–
c1ccc2c(c1)-c1cccc3c1c-2cc1ccccc13,–,0.0391 µM (active)
OC[C@H]1O[C@@](CO)(O[C@H]2O[C@H](CO)[C@@H](O)[C@H](O)[C@H]2O)[C@@H](O)[C@@H]1O,inactive,–
CNC(C)=O,inactive,–
CCCCN1C(=O)[C@@H]([C@H](O)C2CCCCC2)NC(=O)C12CCN(Cc1ccc(Oc3ccc(C(=O)O)cc3)cc1)CC2,–,46.4 µM (active)
O=S(=O)(O)c1ccc(N=Nc2c(O)ccc3cc(S(=O)(=O)O)ccc23)cc1,inactive,–
CCCC(CCC)C(=O)O,inactive,–
NC(=O)N(O)[C@@H]1COc2cc(OCc3ccccc3)ccc21,inactive,–
C[C@]12C=CC(=O)C=C1CC[C@H]1[C@@H]3C[C@@H](O)[C@](O)(C(=O)CO)[C@@]3(C)C[C@H](O)[C@@]12F,inactive,–
CC(C)CCCCCCOC(=O)C1CCCCC1C(=O)OCCCCCCC(C)C (stereo not given),inactive,–
COc1cc2c(c(OC)c1OC)-c1ccc(OC)c(=O)cc1[C@@H](NC(C)=O)CC2,–,0.0815 µM (active)
CCOC(N)=O,inactive,–
